The record followed here is PubChem BioAssay (EPA / NIEHS).

Activity calls are given as the source filed them. Rule for the calls: active = hit-call score of the fitted dose curve at least 0.9, where 1 is the maximum; inactive = score below 0.9.

Read-out in the experiment: Cytochrome P450 (CYP1A1), CYP1A1 (gene 1543)
Put plainly: LTEA_HepaRG_CYP1A1: Life Technologies and Expression Analysis (LTEA) Assay for Cytochrome P450 (CYP1A1) using HepaRG (AID 2283454). To be noted: mRNA level, 48 h; actives raise or lower the signal. The protocol: LTEA_HepaRG is a cell based, multiplexed-readout assay that uses HepaRG, a human liver cell line, with measurements taken at 48 hours after chemical dosing on a 96-well plate.LTEA_HepaRG_CYP1A1 is one of 102 assay component(s) measured in the LTEA HepaRG cell culture assay. It is a marker of NR mediated metabolism.Data from the assay component LTEA_HepaRG_CYP1A1 was analyzed into 1 endpoint. This assay endpoint, LTEA_HepaRG_CYP1A1, was analyzed with bidirectional fitting relative to DMSO as the negative control and baseline of activity. Using a type of inducible reporter, measures of mRNA induction for gain or loss-of-signal activity can be used to understand regulation of transcription factor activity. To generalize the intended target to other relatable targets, this assay endpoint is annotated to the cyp intended target family, where the subfamily is xenobiotic metabolism.
A total of 1060 chemcials from the ToxCast library were tested in eight-point concentration-response experiments. Cell culture and cytotoxicity assays were conducted at Thermo Fisher Scientific's Custom Services facility (Madison, WI). A single lot of human HepaRG cells (Thermo Fisher Scientific, Frederick, MD) was used for the cell culture experiments. 96-well format collagen type I coated plates of human HepaRG cells were prepared using established methods. Briefly, cryopreserved HepaRG cells were thawed, plated at a density of approximately 100,000 cells/well in HepaRG Thaw, Plate, and General Purpose media (HPRG770, Thermo Fisher Scientific), and incubated for 48 hours. 0.5% DMSO was selected as vehicle control to balance the requisite need of DMSO in HepaRG cultures to maintain differentiation (for example, baseline metabolism, proportions of hepatocytes vs. cholangiocytes), while enabling further hepatic receptor pathway activation (for example, PXR and CAR) in response to chemical exposure. 48 hours after plating, the culture medium was replaced with HepaRG Serum-Free Incudtion Media. Cells were exposed to each test chemical in duplicate and maintained in CO2 incubators for another 48 hours. Chemical plates were thawed to room temperature and 200x concentrations of treatment groups were prepared. 8-point conentration-reponse curves were made with the highest exposure at 100 uM, followed by half-log dilutions, all in 0.5% DMSO. Each test plate contained variouse controls, induction positive controls (1mM phenobarbital), cytotoxicity positive controls ([…] aflatoxin B1), vehicle controls (0.5% DMSO), and total lysis controls (0.5% DMSO). Cell morphology images were taken using an Essen IncuCyte FLR automated microscope, with six 96-well plates imaged in about 24 minutes. Images were captured and exported and JPEG files. Spent culture media was transfered to black-well plates for the LDH assay, and remaining media was sorted at -80 C for later use. Cells were treated with RLT buffer and frozen until shipped for gene expression analysis. Total RNA was isolated from the cell suspension in 75 uL of Buffer RLT (Qiagen, Germantown, MD 20874) by Quintiles/Expression Analysis (Durham, NC) using a custom isolation procedure. Total RNA from each plate well was transferred to a preamplification plate. Fluidigm's 96.96 Dynamic ArrayTM (Fluidigm, Amsterdam, the Netherlands) technology was used for gene expression analyses by quantitative reverse transcription polymerase chain reaction (qRT-PCR, performed by Quintiles/Expression Analysis, Durham, NC)89. Standard TaqManTM Assays (Applied Biosystems/ThermoFisher Scientific, Foster City, CA) were used to assess the expression of 93 genes selected based on their selectivity and sensitivity to important hepatic receptors known to be modulated by environmental chemicals; importance in human hepatocyte functionality; and hepatotoxicity. […]
As usually defined, the AC50 is the concentration at which the activity in the assay is half-maximal. For `NC(=O)NN=Cc1ccc([N+](=O)[O-])o1`, the AC50 was 50 µM (active).

On to `CCCOc1ccc(S(=O)(=O)N2CCN(CC)CC2)cc1-c1nc2c(CC)n(Cc3ccccn3)nc2c(=O)[nH]1`, for which the AC50 was 59.8 µM (active).

Regarding `CCN(CC)C(=S)SSC(=S)N(CC)CC`, the concentration at half-maximal activity (AC50) was 51 µM (active).

In the case of `Cn1c(=O)c2[nH]cnc2n(C)c1=O`, the molecule was called inactive.

As to `NC(N)=O`, the half-maximal activity concentration (AC50) is 81.8 µM (active).

For `CCOc1ccc2[nH]cc(C(=O)NCc3ccccc3)c(=O)c2n1`, the AC50 was 34 µM (active).

On to `CCCCCCOC(=O)CC(CC(=O)OCCCCCC)(OC(=O)CCC)C(=O)OCCCCCC`, for which the molecule was classed as inactive.

Take `CCc1ccc(O)c(C(C)(C)C)c1`: the half-maximal activity concentration (AC50) is 50 µM (active).

In the case of `NC(=O)N(O)[C@@H]1COc2cc(OCc3ccccc3)ccc21`, the AC50 is 40.2 µM (active).

As for `CCCCCCCC/C=C\CCCCCCCC(=O)OC[C@@H](O)[C@H]1OC[C@H](O)[C@H]1O`, the result was inactive.

For the molecule `Cc1nc(-c2ccccn2)ncc1C(=O)Nn1cc(C)c2cc(F)ccc21`, the AC50 was 18.6 µM (active).

For the molecule `OC[C@H]1O[C@@H]2O[C@H]3[C@H](O)[C@@H](O)[C@@H](O[C@H]4[C@H](O)[C@@H](O)[C@@H](O[C@H]5[C@H](O)[C@@H](O)[C@@H](O[C@H]6[C@H](O)[C@@H](O)[C@@H](O[C@H]7[C@H](O)[C@@H](O)[C@@H](O[C@H]1[C@H](O)[C@H]2O)O[C@@H]7CO)O[C@@H]6CO)O[C@@H]5CO)O[C@@H]4CO)O[C@@H]3CO`, the AC50 was 26.2 µM (active).

Regarding `CC1(C)C(=O)N(Cl)C(=O)N1Cl`, the AC50 was 50 µM (active).

For `c1ccc2ncccc2c1`, the AC50 was 83.2 µM (active).

For `O=C(O)c1cccc(C(=O)O)c1`, the concentration at half-maximal activity (AC50) was 50 µM (active).

As for `C[C@@H](Oc1ccc(CNC(=O)c2cccnc2Oc2ccc3c(c2)OCO3)c(F)c1)C(=O)O`, the result was inactive.

With `CCCc1ccccc1`, the molecule was classed as inactive.

On to `CCOC(N)=O`, for which the AC50 is 50 µM (active).

Regarding `O=c1[nH]cnc2c1ncn2[C@H]1CC[C@@H](CO)O1`, the call was inactive.

Turning to `OCCOCCOCCO`, the half-maximal activity concentration (AC50) is 84.1 µM (active).

In the case of `OC[C@H]1O[C@@](CO)(O[C@H]2O[C@H](CO)[C@@H](O)[C@H](O)[C@H]2O)[C@@H](O)[C@@H]1O`, the AC50 was 67.1 µM (active).

Turning to `Nc1ccn([C@@H]2O[C@H](CO)[C@@H](O)[C@@H]2O)c(=O)n1`, the AC50 was 77.3 µM (active).

Turning to `CCCC(CCC)C(=O)O`, the AC50 is 64.3 µM (active).

Consider `OC(CCl)CCl`, for which the AC50 is 50 µM (active).

Regarding `COc1cc(C(C)C)c2c(c1)S(=O)(=O)N(COc1cc(=O)n3cccc(OCCN4CCCCC4)c3n1)C2=O`, the outcome was inactive.

`CC(C)c1nnc2ccc(-c3ocnc3-c3cc(F)ccc3F)cn12`: the AC50 was 29.9 µM (active).

For `OCC(CO)(CO)CO`, the molecule was classed as inactive.

Regarding `c1ccc2cc3ccccc3cc2c1`, the AC50 was 10.5 µM (active).

Turning to `C[C@]12C=CC(=O)C=C1CC[C@H]1[C@@H]3C[C@@H](O)[C@](O)(C(=O)CO)[C@@]3(C)C[C@H](O)[C@@]12F`, the AC50 was 50 µM (active).

Turning to `OC(Cn1cncn1)(Cn1cncn1)c1ccc(F)cc1F`, the molecule was classed as inactive.

With `OCc1ccccc1`, the outcome was inactive.

In the case of `COc1cc2c(c(OC)c1OC)-c1ccc(OC)c(=O)cc1[C@@H](NC(C)=O)CC2`, the AC50 is 0.0575 µM (active).

In the case of `CC(=O)c1ccccc1`, the AC50 was 76.7 µM (active).

Turning to `CCc1cccc(CC)c1N`, the concentration at half-maximal activity (AC50) was 50 µM (active).

`Cc1ncc([C@@H](CCCCCCc2ccc3c(n2)NCCC3)CC(=O)O)cn1`: the AC50 is 50 µM (active).

`CC(C)CC(C)O` (stereo not given): the AC50 was 50 µM (active).

Take `Cc1nccn1-c1ccc(Sc2cccc(C3(C(N)=O)CCOCC3)c2)cc1`: the call was inactive.

As to `O=C(NO)C1(NS(=O)(=O)c2ccc(Oc3ccc(F)cc3)cc2)CCOCC1`, the molecule was classed as inactive.

`O=C(O)c1ccc2c(c1)nc(C(=O)NC1CCN(C3CC3)CC1)n2Cc1cc(-c2ccc(Cl)s2)on1`: the concentration at half-maximal activity (AC50) is 12 µM (active).

For the molecule `OCCNCCO`, the molecule was classed as inactive.
